Tested on: Vero E6 infected with SARS-CoV-2
Test: inhibition of SARS-CoV-2 cytopathic effect; higher = more antiviral protection, active = above 15
Details: 48 h

Measured: inhibition of SARS-CoV-2 cytopathic effect

CC(=O)N[C@@H](CCC(N)=O)C(=O)O [aceglutamide]
inactive: 1 nM 1.69% | 8.33 nM 3.16% | 100 nM 6.3% | 833.33 nM 1.78% | 10000 nM -5.34%

Clc1ccc2c(NCCNc3ccnc4cc(Cl)ccc34)ccnc2c1
inactive: 1 nM -2.64% | 8.33 nM 0.71% | 100 nM 5.21% | 833.33 nM 0.16% | 10000 nM 0%

CS(=O)(=O)CCNCc1nc(-c2ccc3ncnc(Nc4ccc(OCc5cccc(F)c5)c(Cl)c4)c3c2)cs1
inactive: 1 nM 1.4% | 8.33 nM 3.81% | 100 nM 0.15% | 833.33 nM -4.71% | 10000 nM -4.14%

CC(C)CC(NC(=O)OCC1c2ccccc2-c2ccccc21)C(=O)O (stereo in doubt)
inactive: 1 nM 1.66% | 8.33 nM 2.4% | 100 nM 2.95% | 833.33 nM 3.51% | 10000 nM 0.68%

CCCC1(CCC)CCC2(CCN(CCCN(CC)CC)C2)CC1 [atiprimod]
inactive: 1 nM -0.73% | 8.33 nM 0.69% | 100 nM 0.76% | 833.33 nM -4.7% | 10000 nM -26.6%

CN[C@@H](C)CC1CCCCC1 [propylhexedrine]
inactive: 1 nM -0.64% | 8.33 nM -5.27% | 100 nM -5.29% | 833.33 nM -6.1% | 10000 nM -8.06%

CCOc1ccc(C(=O)OCCN(CC)CC)cc1 [parethoxycaine]
inactive: 1 nM 0.82% | 8.33 nM -3.01% | 100 nM -2.92% | 833.33 nM -0.3% | 10000 nM -0.09%

— the supplement of paper PMC13380429
